Compound activity deposited in PubChem by National Center for Advancing Translational Sciences (NCATS).
aSyn yeast inh: qHTS of alpha-syn Inhibitors. Yeast expressing alpha-synuclein, growth rescue, BacTiter-Glo, 24 h. Potency, µM (highest dose often 46.1 µM), most hits filed as activators. hit rate 0.14% among 370,000. AID 652106, 2013; note: nearly all actives have a fitted effect of over 65% in size
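Readout is rescue of growth in alpha-synuclein-expressing yeast, so inhibitors of toxicity appear as activators. Growth after 24 hr at 30 deg C in galactose medium is quantified by luminescence.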
Mm-Cpn inhibitor: Inhibitors of TCP-1 ring complex (TRiC) of Methanococcus maripaludis (MmCpn): qHTS; purified Mm-Cpn ATPase, ADP Transcreener TR-FRET; Chaperonin Mm-Cpn (Methanococcus maripaludis); hit rate 0.031% among 330,000; Potency, µM (doses to about 76.9 µM), actives largely listed as inhibitors; note: nearly all actives have a fitted effect of over 80% in size
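Purified archaeal chaperonin (25 nM final) was preincubated with compound for 10 min at 37°C, then ATP (10 uM final) was added for 30 min at 37°C in Tris pH 7.4/KCl/MgCl2/DTT buffer. ADP was quantified by HTRF Transcreener TR-FRET.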
FUS yeast rescue: qHTS for Suppressors of FUS Proteinopathy: Primary screen using FUS-linked yeast assay; S. cerevisiae FUS-expressing, growth rescue, OD600, 24 h; Potency, µM (highest dose often 76.6 µM), most hits filed as activators; hit rate 0.24% among 390,000; AID 1347120, 2019; note: nearly all actives have a fitted effect of over 55% in size
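S. cerevisiae expressing FUS from galactose induction served as the toxicity model. Growth after 24hr at 30C, read as absorbance at 600 nm, indicates suppression of toxicity; compounds dosed at several concentrations.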
TDP-43 yeast inh: qHTS of TDP-43 Inhibitors; TDP-43 expressing yeast growth rescue, BacTiter-Glo, 24 h; Potency, µM (top dose mostly 46.1 µM), actives largely listed as activators; hit rate 1.8% among 410,000; AID 652104, 2013; note: nearly all actives have a fitted effect of over 50% in size
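In this qHTS, compounds that restore growth of yeast expressing TDP-43 appear as activators. Cells (OD600=0.02, galactose medium, raffinose-pregrown) are incubated with compound 24 hr at 30 deg C and growth is quantified by BacTiter-Glo.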
Abeta yeast res: qHTS for compounds that reverse cellular toxicity of Amyloid beta (A-beta) peptide in yeast: Primary Screen. AID 1347071, 2019. hit rate 0.063% among 410,000. Potency, µM (top dose mostly 46.1 µM), most hits filed as activators. yeast expressing A-beta42, growth rescue, OD600, 48 h; response scale: 0% DMSO, 100% iron-clioquinol control; note: nearly all actives have a fitted effect of over 55% in size
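Yeast growth medium received pinned compounds, then yeast cells expressing toxic A-beta were added; plates incubated at 30 C for 48 hr. Growth read as absorbance at 600 nm, normalized to DMSO and equimolar FeCl3 plus clioquinol controls.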
ClpP mod: qHTS Assay for Activators of ClpP; hit rate 1.9% among 340,000; purified B. subtilis ClpP, FRET peptide cleavage, 20 min; ATP-dependent Clp protease proteolytic subunit (Bacillus subtilis (strain 168)), P80244; Potency, µM (top dose mostly 57.5 µM); AID 651965, 2013; active = well fitted falling curve with a large enough effect; inconclusive = small, poorly fitted or top-dose-only effect; inactive = no such curve, though single readings can be large or run the other way; note: the source files actives as falling curves though it sought activators and does not explain the sign; nearly all actives have a fitted effect of over 65% in size
Target sequence (P80244 whole entry, looked up): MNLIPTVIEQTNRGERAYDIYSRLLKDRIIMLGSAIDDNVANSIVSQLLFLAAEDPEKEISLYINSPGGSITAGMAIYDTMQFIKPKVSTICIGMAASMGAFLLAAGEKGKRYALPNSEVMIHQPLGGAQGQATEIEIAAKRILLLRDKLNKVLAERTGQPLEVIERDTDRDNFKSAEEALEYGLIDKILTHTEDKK
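Purified B. subtilis ClpP, 10 microg/mL final in Tris/HCl pH8 with KCl, BSA, glycerol and Tween-20, cleaved an Abz/nitrotyrosine-quenched decapeptide. Fluorescence (ex 320, em 430) was read at 0 and 20 min at room temperature. Delta was normalized to 5.8 microM ADEP and DMSO/no-enzyme controls.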
Numbers stand for hits; 0 = inactive; ? = inconclusive; - = no result given; ! = not confirmed by another sample; [ ] = another dose, or the depositor's remark. Rows were chosen to be rich in hits. Some 3.6% of all compounds tested hit in one or more screens of this group. Unless noted, calls come from the whole dose curve; as a rule, active = well fitted curve in the direction sought with a large enough effect; inconclusive = small, poorly fitted or top-dose-only effect, or another doubt; inactive = no such curve, though single readings can be large; an effect the other way counts as inactive or inconclusive.

SMILES	aSyn yeast inh	Mm-Cpn inhibitor	FUS yeast rescue	TDP-43 yeast inh	Abeta yeast res	ClpP mod
Clc1cccc(-c2cc3nc4c(c(N5CCOCC5)n3n2)CCCC4)c1	0	0	0	?	0	32µM
CCCCN=C(N)NC(=O)OCc1ccccc1	-	-	0	-	-	-
COc1ccc(N2CCN(C(=O)CSc3ncccc3-c3nc4ccccc4[nH]3)CC2)cc1	0	0	?	0	0	25µM
O=C(COC(=O)/C=C/c1ccc(C(F)(F)F)cc1)NC1CCCC1	0	0	0	10µM	0	0
Cn1c(/C=C/c2ccc(Cl)cc2)c([N+](=O)[O-])c(=O)n(C)c1=O	0	0	0	18µM	0	0
CCCc1cnc2c(c1SCc1ccc(C(F)(F)F)cc1)c(=O)n(C)c(=O)n2C	-	-	0	0	0	0
COc1ccccc1NC(=O)COc1ccc(-c2nn(C)c(=O)c3ccccc23)cc1	0	0	0	22µM!	0	0
c1coc(CN(Cc2ccco2)c2ncnc3c2oc2ccccc23)c1	0	0	?	20µM	0	0
COc1ccc(-c2cc(C(F)(F)F)nc(N3CCCCC3)n2)cc1OC	0	0	0	0	0	35µM
CCNc1nc(NCC)n2c(SC(C(=O)Nc3cc(C)ccc3C)c3ccccc3)nnc2n1 (stereo not drawn)	0	0	32µM	0	0	0
COc1ccc(N2CCN(C(=O)c3c(C)oc4ncn(CC(C)C)c(=O)c34)CC2)cc1	-	-	0	0	0	0
O=C(Nc1ccncc1)c1ccc(NS(=O)(=O)c2cccc(F)c2)cc1	0	0	-	0	0	32µM
O=C(Nc1ccc2c(c1)OCO2)NC1CCCCN(Cc2cccc(Cl)c2)C1=O (stereo not drawn)	-	-	0	-	-	-
Oc1cnc2ccccc2c1CN1CCOCC1	0	0	0	0	0	20µM
CCOc1ccc(OCCC(=O)OCC(=O)Nc2ccc(N3CCOCC3)cc2)cc1	0	0	0	0	0	0
Cc1nn2c(N3CCCC3)c3c(nc2c1-c1ccccc1)CCC3	0	0	0	0	0	-
COC(=O)c1sc2cccc(F)c2c1S(=O)(=O)N1CCN(c2ccccc2OC)CC1	-	-	?	0	0	0
CC(=O)N(C)c1ccc(C(O)(C(F)(F)F)C(F)(F)F)cc1	0	0	0	0[1.82 µM]	0	-
Cc1cc(/C=N/NC(N)=S)c(C)n1-c1cccc(Cl)c1	0	?	0	0[0.397 µM]	10µM	-
CCOC(=O)N1CCN(S(=O)(=O)c2ccc(C(=O)NNc3nc4cc(C)cc(C)c4s3)cc2)CC1	0	0	0	5.6µM	0	0
CCOC(=O)C(NC(C)=O)(Nc1cccc(F)c1)C(F)(F)F (stereo not drawn)	0	0	0	0	0	0
CCN1CC=C2C(C#N)=C(N)C(C#N)(C#N)C(c3cc(Cl)ccc3Cl)C2C1 (stereo not drawn)	0	0	0	0	0	22.4µM
CCC(c1nnnn1Cc1ccc(F)cc1)N(CCCO)Cc1cc2cc3c(cc2[nH]c1=O)OCO3 (stereo not drawn)	0	0	0	0	0	32µM
CN(C)c1ccc(/C=C/c2nc(-c3ccccc3O)n(-c3ccccc3)n2)cc1	-	-	0	0	0	0
COC(=O)c1ccc(-c2ccc(CNCC(O)c3ccccc3)o2)cc1 (stereo not drawn)	0	0	0	0	0	16µM
SMILES	aSyn yeast inh	Mm-Cpn inhibitor	FUS yeast rescue	TDP-43 yeast inh	Abeta yeast res	ClpP mod
CCCCNC(=O)C1(C)CCN1C(=O)c1ccc2c(c1)C(C)(C)CCC2(C)C (stereo not drawn)	0	-	0	0	0	0
COC(=O)c1ccccc1NC(=S)NC(=O)COc1ccc(C(C)C)cc1	0	0	0	0	?	0
Cc1cccc(OC(C)c2ccnc3nc(/N=C/N(C)C)nn23)c1 (stereo not drawn)	0	0	0	0	0	28µM
CCc1nc(Nc2ccccc2OC)c2oc3ccccc3c2n1	0	0	0	13µM	0	0
O=C(COc1ccccc1)Nc1nnc(-c2ccc3c(c2)CCCC3)o1	10µM	0	0	11µM	?	0
Cc1ccccc1OCC(=O)Nc1cccc(C(=O)OCc2cc(=O)n3c(C)csc3n2)c1	-	-	0	0	0	0
CCC1(CC)Cc2ccccc2-c2nc(NCCCO)[nH]c(=O)c21	0	0	0	0	0	-
Brc1ccc2[nH]c3c(N4CCc5ccccc5C4)ncnc3c2c1	0	0	0	?	0	32µM
COc1ccccc1/C=C1\SC(N2CCC(C)CC2)=NC1=O	0	0	0	13µM	0	0
O=C(CCS(=O)(=O)c1ccccc1)Nc1nc(-c2ccccn2)cs1	0	-	0	0	0	0
CC1(Cc2ccc3c(c2)OCO3)C(=O)Nc2ccc(-c3cccc(C(F)(F)F)c3)cc21 (stereo not drawn)	0	-	0	0	0	0
O=C(Cc1ccc(S(=O)(=O)N2CCOCC2)s1)N1CCN(S(=O)(=O)c2cccc([N+](=O)[O-])c2)CC1	0	0	?	0	0	0
CC(NC(=O)Cn1c(-c2cccs2)cc2cc(F)ccc21)c1ccccc1 (stereo not drawn)	-	-	0	0	0	28µM
Cc1cccc(NC(=O)CSc2nc(=O)n(Cc3cccnc3)c3c2CCC3)c1	-	-	0	0	0	0
O=c1c2ccccc2ncn1Cc1cccc2ccccc12	0	0	0	11µM	0	0
CC(C)C(=O)Nc1ccc(N2CCN(C(=O)c3cccs3)CC2)cc1	0	0	0	0	0	0
CCOc1ccc(NC(=O)c2cc(C)nc3c2c(C)nn3-c2ccc(C)cc2)cc1	-	-	0	0[9.22 µM]	0	0
CC(C)C[C@H]1COc2cccc(F)c2S(=O)(=O)N1Cc1cn(Cc2ccc(F)cc2)nn1	-	-	0	-	-	-
CNc1cncc(-c2ccc(F)c(F)c2)n1	0	-	0	?	0	0
CCOC(=O)c1c(C)[nH]c(CCC(=O)NCc2cc(Br)ccc2OC)c1C	-	-	0	0	0	0
CC(C)(C)C(=O)O/N=C(\N)c1c(Cl)cccc1Cl	0	0	0	13µM	0	-
O=[N+]([O-])c1ccc(Nc2ccccc2F)nc1	0	0	0	18µM	0	0
O=C(Nc1ccc(OC(F)(F)F)cc1)Nc1c(-c2ccc(F)cc2)nc2ncccn12	-	-	0	-	-	-
Cc1cccc(C)c1NC(=O)C(c1ccc(C#N)cc1)n1c(=O)c(-c2cc3ccccc3[nH]2)nc2ccccc21 (stereo not drawn)	0	-	0	10µM	?	0
CCOc1ccc(-c2n[nH]c3c2C(c2cccs2)N(c2ccc(Br)cc2)C3=O)cc1 (stereo not drawn)	-	-	?	0	0	0
COc1cc2c(cc1OC)CN(C1CC(=O)N(c3c(C)cccc3C)C1=O)CC2 (stereo not drawn)	0	0	0	14µM	0	-
